Reference: PubChem BioAssay
The source made the active and inactive calls. The rule behind the calls is not given here. Where a SMILES comes first, the peptide text is derived from it. [ ]: non-standard residue; d: D form. ξ: configuration not given here. ξV = CC(C)C(N)C(=O)O

What follows are compounds tested against Botulinum neurotoxin type A (Clostridium botulinum) (UniProt P0DPI0) (assay: BoNT/A light chain protease inhibitors, biochemical, multiplex microsphere flow cytometry, validation set (AID 588460)). Details: at 10 µM, active compounds read high.

| SMILES | inhibition |
| --- | --- |
| O=C1CC(c2ccc(F)cc2)Cc2nc(NCC3CCCO3)ncc21 (stereo not given) | 0.1% (inactive) |
| Cc1oc(/C=N/NC(=O)CC2(C)OCCO2)cc1Br | 0.6% (inactive) |
| O=C(CCCN1C(=O)/C(=C\c2cccc(Br)c2)SC1=S)Nc1cccnc1 | -0.3% (inactive) |
| Cc1ncc(CN2CCC(CO)(CCc3ccccc3)CC2)s1 | 0.2% (inactive) |
| CCOc1ccc(N2C(=O)CC(NCCNc3ccc([N+](=O)[O-])cn3)C2=O)cc1 (stereo not given) | 1.6% (inactive) |
| O=C(CCC1CCCN(C(=O)c2ccsc2)C1)NCc1ccc(F)c(F)c1 (stereo not given) | -0.6% (inactive) |
| CC(C)C(=O)Nc1cccnc1 | 0.9% (inactive) |
| CN(C)CCC=C1c2ccccc2CCc2ccccc21 | 0.2% (inactive) |
| CCCCOc1ccc(CC(=O)NO)cc1 | -0.2% (inactive) |
| O=[N+]([O-])c1cccc2cn[nH]c12 | 3% (inactive) |
| COCCOC(=O)c1c(C)oc2ccc(OCc3cc(C(=O)OC)oc3C)cc12 | -0.8% (inactive) |
| NC(=O)[C@@H]1[C@@H]2C(=O)N(c3ccc(F)cc3)C(=O)[C@@H]2[C@H]2C=Cc3ccccc3N21 | 1.5% (inactive) |
| Cc1ccc(C(CC(=O)NCc2ccco2)c2ccc(OC(C)C)cc2)cc1 (stereo not given) | -1.6% (inactive) |
| CC(=O)c1c(C)c(C)c2n1CCn1c(C)ccc1-2 | -0.1% (inactive) |
| Fc1ccc(-n2cc(CNCCc3ccccn3)c(-c3ccccc3Cl)n2)cc1 | 1.1% (inactive) |
| COc1ccc(C2NC(C(=O)O)Cc3c2[nH]c2ccccc32)cc1CN1CCN(c2ccc(F)cc2)CC1 (stereo not given) | 0.4% (inactive) |
| CC1=CC2(O)OCCN(CCO)C2=CC1=O (stereo not given) | -1% (inactive) |
| COc1ccc2c(c1)[nH]c1c(=O)n(Cc3ccccn3)cnc12 | -1% (inactive) |
| Nc1ccc(N)c(C(=O)O)c1 | -14% (inactive) |
| O=C(NCCc1c[nH]c2ccccc12)c1cccnc1 | -0.7% (inactive) |

| SMILES | inhibition |
| --- | --- |
| COc1cc(C2NCCc3c2[nH]c2ccccc32)ccc1OC(C)C (stereo not given) | -0.5% (inactive) |
| Cc1ccc(S(=O)(=O)Oc2ccccc2/C=N/N=C(N)N)cc1 | 1.3% (inactive) |
| CC(=O)N1CCN2C(=O)C1CCCC(=O)c1cc(C(C)C)ccc12 (stereo not given) | -1.6% (inactive) |
| Cc1ncoc1C(=O)N1CCCC(C(=O)c2ccc(-c3ccccc3)c(F)c2)C1 (stereo not given) | -0.1% (inactive) |
| CCOc1ccccc1C(=O)NCCC(=O)O | 1.9% (inactive) |
| S=C(NCCOCCOCCNC(=S)Nc1ccccc1)Nc1ccccc1 | 2% (inactive) |
| O=C(COc1ccccc1)Nc1ccc2c(c1)C(=O)N(CC1CCCO1)C2=O (stereo not given) | -0.9% (inactive) |
| COc1cc([C@@H]2c3cc4c(cc3[C@H](O)[C@H]3COC(=O)[C@H]23)OCO4)cc(OC)c1OC | 0% (inactive) |
| CCn1cc(C(=O)O)c(=O)c2cnc(N3CCNCC3)nc21 | 1% (inactive) |
| CC(C)C12CN3CC(C(C)C)(CN(C1)C3c1ccccc1)C2O (stereo not given) | 1.2% (inactive) |
| CC(=O)N1CCN(c2ccc(NC(=O)/C=C/c3ccccc3)cc2)CC1 | -0.3% (inactive) |
| CC(=O)NC(C(=O)NCC(N)=O)C(C)C (stereo not given) (Ac-[ξV]-Gly-NH2) | 0.1% (inactive) |
| CC(=O)OC[C@H]1O[C@@H](Sc2cccc3cccnc23)[C@H](OC(C)=O)[C@@H](OC(C)=O)[C@H]1OC(C)=O | -0.4% (inactive) |
| C=C(CC)C(=O)c1ccc(OCC(=O)O)c(Cl)c1Cl | -2.2% (inactive) |
| COc1ccc(CCn2c(C)cc3c(c2=O)C(c2ccncc2)C(C#N)=C(N)O3)cc1OC (stereo not given) | -0.6% (inactive) |
| Cc1nc(C)c(C)nc1C | -0.9% (inactive) |
| Cc1nc(NCc2ccco2)c(C#N)c2c1COC(C)(C)C2 | -1.2% (inactive) |
| CN(C)CCOC(c1ccccc1)c1ccccc1 (tested in a mixture with another compound) | -2.5% (inactive) |
| O=C(c1cccc2ccccc12)C1CCCN(C(=O)CCN2CCCO2)C1 (stereo not given) | 1.1% (inactive) |
| CC(=O)OCC(OC(C)=O)C(OC(C)=O)C(OC(C)=O)C(=O)Nc1cccc(C)c1 (stereo not given) | 1.2% (inactive) |

What follows are compounds tested against Lethal factor (Bacillus anthracis) (UniProt P15917) (assay: Bacillus anthracis lethal factor inhibition, microsphere flow cytometry protease assay, validation at 10 µM (AID 588461)). Details: multiplex microsphere protease cleavage assay, active compounds read high.

| SMILES | inhibition |
| --- | --- |
| O=C1CC(c2ccc(F)cc2)Cc2nc(NCC3CCCO3)ncc21 (stereo not given) | -6.1% (inactive) |
| Cc1oc(/C=N/NC(=O)CC2(C)OCCO2)cc1Br | 3.2% (inactive) |
| O=C(CCCN1C(=O)/C(=C\c2cccc(Br)c2)SC1=S)Nc1cccnc1 | 2.4% (inactive) |
| Cc1ncc(CN2CCC(CO)(CCc3ccccc3)CC2)s1 | -3% (inactive) |
| CCOc1ccc(N2C(=O)CC(NCCNc3ccc([N+](=O)[O-])cn3)C2=O)cc1 (stereo not given) | -3.4% (inactive) |
| O=C(CCC1CCCN(C(=O)c2ccsc2)C1)NCc1ccc(F)c(F)c1 (stereo not given) | -6.8% (inactive) |
| CC(C)C(=O)Nc1cccnc1 | -5.8% (inactive) |
| CN(C)CCC=C1c2ccccc2CCc2ccccc21 | 0.7% (inactive) |
| CCCCOc1ccc(CC(=O)NO)cc1 | 0.6% (inactive) |
| O=[N+]([O-])c1cccc2cn[nH]c12 | 6.3% (inactive) |
| COCCOC(=O)c1c(C)oc2ccc(OCc3cc(C(=O)OC)oc3C)cc12 | 1.6% (inactive) |
| NC(=O)[C@@H]1[C@@H]2C(=O)N(c3ccc(F)cc3)C(=O)[C@@H]2[C@H]2C=Cc3ccccc3N21 | -5.6% (inactive) |
| Cc1ccc(C(CC(=O)NCc2ccco2)c2ccc(OC(C)C)cc2)cc1 (stereo not given) | -4% (inactive) |
| CC(=O)c1c(C)c(C)c2n1CCn1c(C)ccc1-2 | 0.9% (inactive) |
| Fc1ccc(-n2cc(CNCCc3ccccn3)c(-c3ccccc3Cl)n2)cc1 | 6.5% (inactive) |
| COc1ccc(C2NC(C(=O)O)Cc3c2[nH]c2ccccc32)cc1CN1CCN(c2ccc(F)cc2)CC1 (stereo not given) | 2.2% (inactive) |
| CC1=CC2(O)OCCN(CCO)C2=CC1=O (stereo not given) | 2.5% (inactive) |
| COc1ccc2c(c1)[nH]c1c(=O)n(Cc3ccccn3)cnc12 | -4.7% (inactive) |
| Nc1ccc(N)c(C(=O)O)c1 | -7.2% (inactive) |
| O=C(NCCc1c[nH]c2ccccc12)c1cccnc1 | 1.1% (inactive) |

| SMILES | inhibition |
| --- | --- |
| COc1cc(C2NCCc3c2[nH]c2ccccc32)ccc1OC(C)C (stereo not given) | 4.3% (inactive) |
| Cc1ccc(S(=O)(=O)Oc2ccccc2/C=N/N=C(N)N)cc1 | -7.6% (inactive) |
| CC(=O)N1CCN2C(=O)C1CCCC(=O)c1cc(C(C)C)ccc12 (stereo not given) | -5.3% (inactive) |
| Cc1ncoc1C(=O)N1CCCC(C(=O)c2ccc(-c3ccccc3)c(F)c2)C1 (stereo not given) | -5.3% (inactive) |
| CCOc1ccccc1C(=O)NCCC(=O)O | 0.2% (inactive) |
| S=C(NCCOCCOCCNC(=S)Nc1ccccc1)Nc1ccccc1 | -3.8% (inactive) |
| O=C(COc1ccccc1)Nc1ccc2c(c1)C(=O)N(CC1CCCO1)C2=O (stereo not given) | 4.5% (inactive) |
| COc1cc([C@@H]2c3cc4c(cc3[C@H](O)[C@H]3COC(=O)[C@H]23)OCO4)cc(OC)c1OC | -2.8% (inactive) |
| CCn1cc(C(=O)O)c(=O)c2cnc(N3CCNCC3)nc21 | -7.3% (inactive) |
| CC(C)C12CN3CC(C(C)C)(CN(C1)C3c1ccccc1)C2O (stereo not given) | 7% (inactive) |
| CC(=O)N1CCN(c2ccc(NC(=O)/C=C/c3ccccc3)cc2)CC1 | -2.2% (inactive) |
| CC(=O)NC(C(=O)NCC(N)=O)C(C)C (stereo not given) (Ac-[ξV]-Gly-NH2) | 0.5% (inactive) |
| CC(=O)OC[C@H]1O[C@@H](Sc2cccc3cccnc23)[C@H](OC(C)=O)[C@@H](OC(C)=O)[C@H]1OC(C)=O | 0.7% (inactive) |
| C=C(CC)C(=O)c1ccc(OCC(=O)O)c(Cl)c1Cl | -10.3% (inactive) |
| COc1ccc(CCn2c(C)cc3c(c2=O)C(c2ccncc2)C(C#N)=C(N)O3)cc1OC (stereo not given) | -6.7% (inactive) |
| Cc1nc(C)c(C)nc1C | -9.1% (inactive) |
| Cc1nc(NCc2ccco2)c(C#N)c2c1COC(C)(C)C2 | -0.5% (inactive) |
| CN(C)CCOC(c1ccccc1)c1ccccc1 (tested in a mixture with another compound) | -6.7% (inactive) |
| O=C(c1cccc2ccccc12)C1CCCN(C(=O)CCN2CCCO2)C1 (stereo not given) | 2.5% (inactive) |
| CC(=O)OCC(OC(C)=O)C(OC(C)=O)C(OC(C)=O)C(=O)Nc1cccc(C)c1 (stereo not given) | 3.1% (inactive) |
